The values that follow come from PubChem BioAssay (NCATS).

Inconclusive results are not listed. A number with no mark means an inactive call. Active and inactive are the calls of the source. The call rests on the fitted dose curve; in most records, active means well fitted inhibition curve with a large enough effect; inconclusive means small, poorly fitted or top-dose-only effect; inactive means no such curve, though single readings can be large or run the other way.
Potency means the concentration at half of the fitted maximal effect.

The assay relates to Zika virus NS2B-NS3 protease (unlinked). Kind of assay: Optimization of GU AMC qHTS for Zika virus inhibitors: Unlinked NS2B-NS3 protease assay (AID 1347151). Further: nearly all actives have a fitted effect of over 80% in size.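 On activity change, negative = inhibition: 0% = no-inhibitor control and -100% = no-enzyme control.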 Conditions: recombinant ZIKV NS2B-NS3 protease, fluorogenic AMC substrate; series mostly up to 52.5 µM; activity change, negative = inhibition: at the top concentration. The procedure, abridged: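 Noncovalent NS2B hydrophilic domain–NS3 protease complex (25 nM final) in 10 mM Tris-HCl pH 8.0, 0.01% Tween 20; AMC substrate, room temperature 15 min (~20% conversion); fluorescence change normalized, 4-parameter Hill fit.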
Turning to `CC(C)CC(NP(=O)(O)O[C@@H]1O[C@@H](C)[C@H](O)[C@@H](O)[C@H]1O)C(=O)NC(Cc1c[nH]c2ccccc12)C(=O)O` (some centres not stated), the “activity change, negative = inhibition” value was -3.79%.
Regarding `N#C/C(=C\c1ccc(-c2cc(Cl)ccc2Cl)o1)C(=O)Nc1cccc2ncccc12`, the Potency was 26.7 µM (active).
With `CN(C)CCC(c1ccc(Cl)cc1)c1ccccn1` (configuration not stated), the “activity change, negative = inhibition” value is 11.8%.
Same read-out and setting: in the case of `NC(=S)c1ccc[n+]([C@@H]2O[C@@H](COP(=O)([O-])OP(=O)(O)OC[C@H]3O[C@@H](n4cnc5c(N)ncnc54)[C@H](OP(=O)(O)O)[C@@H]3O)C(O)C2O)c1` (some centres not stated) it was -2.95%; in that of `Cc1cc(NC2CCCCC2)nc(-n2nc(C)cc2C)n1`, -9.89%; in that of `Nc1nc(OCC2CCCCC2)c2[nH]cnc2n1`, -10.4%.
Same read-out and setting: as for `Brc1cc2c(cc1[C@H]1Nc3ccccc3[C@H]3C=CC[C@H]31)OCO2`, the figure is -8.63%; as for `NCCCS(=O)(=O)O`, -3.65%; as for `CC[C@H]1OC(=O)[C@H](C)C(O[C@H]2C[C@@](C)(OC)[C@@H](O)[C@H](C)O2)[C@H](C)[C@@H](OC2O[C@H](C)C[C@H](N(C)C)[C@H]2O)[C@](C)(O)C[C@@H](C)CN(C)[C@H](C)[C@@H](O)[C@]1(C)O` (some centres not stated), 7.28%.
On to `O=C(CCCCCN1CCN(c2ccccc2-c2ccccc2)CC1)NC1CCCc2ccccc21` (configuration not stated), for which the Potency was 23.8 µM (active).
`NCCSSCCN`: the “activity change, negative = inhibition” value is 7.93%.
On the same count and under the same terms, as for `NCCCCC(=O)O`, the figure is 0.718%; as for `O=Nc1ccc2oc(=O)ccc2c1`, -5.26%.
The same measure, in the same setting: as for `NC(=O)C(=O)O`, the figure is -3.2%.
The same measure, in the same setting: in the case of `Cc1ccccc1CNc1ncnc2c1ncn2C1OC(CO)C(O)C1O` (configuration not stated) it was -5.27%; in that of `Oc1ccccc1O`, -0.573%; in that of `CCC(CO)Nc1nc(NCc2ccccc2)c2ncn(C(C)C)c2n1` (configuration not stated), -3.96%.
As for `c1ccc(-c2ccccn2)nc1`, the “activity change, negative = inhibition” value was 3.52%.
Same read-out and setting: as for `Nc1nc2c(ncn2[C@@H]2O[C@H](CO)[C@@H](O)[C@@H]2O)c(=O)[nH]1`, the figure is 8.31%; as for `O=C(O)CNC(=O)C(CS)Cc1ccccc1` (configuration not stated), 3.11%.
For the compound `O=S(=O)(c1cccc2c(I)cccc12)N1CCCNCC1`, the “activity change, negative = inhibition” value is 11.3%.
On the same count and under the same terms, as for `CCCCCCCCCCCCCCCCCCN(CCCCCCCCCCCCCCCCCC)CCCN(CCO)CCO`, the figure is 13%; as for `O=P(O)(O)C(Cl)(Cl)P(=O)(O)O`, -8.97%; as for `CC1OC1P(=O)(O)O` (configuration not stated), -3.1%.
In the case of `NCC1OC(O[C@H]2[C@H](O)[C@@H](OC3C(O)C(N)CC(N)C3OC3OC(CO)C(O)C(O)C3N)O[C@@H]2CO)C(N)C(O)C1O` (some centres not stated), the “activity change, negative = inhibition” value is 5.21%.
Consider `C=CC(N)CCC(=O)O` (configuration not stated), for which the “activity change, negative = inhibition” value was -5.49%.
In the case of `Cn1c(=O)c(-c2c(Cl)cccc2Cl)cc2cnc(Nc3ccc(N4CCOCC4)cc3)nc21`, the “activity change, negative = inhibition” value was 3.83%.
With `Oc1cc(O)cc(/C=C/c2ccc(O)c(O)c2)c1`, the Potency is 23.8 µM (active).
`CC(C)Cc1ccc([C@H](C)C(=O)O)cc1`: the “activity change, negative = inhibition” value is -3.16%.
The same measure, in the same setting: as for `O=C(O)CC[C@@H](C(=O)O)N1C(=O)c2ccccc2C1=O`, the figure is 231%; as for `CCN1/C(=C/C(C)=O)Sc2ccc(OC)cc21`, -17.5%; as for `CN1CCc2cc(NC(=O)Nc3cccnc3)ccc21`, -12.8%.
On the same count and under the same terms, as for `CCOC(=O)N1CCN(/[N+]([O-])=N/Oc2ccc([N+](=O)[O-])cc2[N+](=O)[O-])CC1`, the figure is -11.7%.
For the compound `N#C/C(=C\c1ccc(O)c(O)c1)C(=O)c1ccc(O)c(O)c1`, the Potency is 1.19 µM (active).
In the case of `O=[N+]([O-])c1ccc(CSc2ncnc3c2ncn3[C@@H]2O[C@H](CO)[C@@H](O)[C@H]2O)cc1`, the “activity change, negative = inhibition” value is 2.67%.
Consider `O=C(/C=C/c1ccc(O)c(O)c1)OCCc1ccccc1`, for which the Potency was 6.7 µM (active).
Take `NO`: the “activity change, negative = inhibition” value is 3.94%.
